Source: PubChem
AMA1-RON2 inh: AMA1-RON2 (P. falciparum) interaction inhibition. AID 720542. 360,000 tested, 0.2% active. AlphaScreen AMA1-biotinylated RON2 peptide binding. Potency, µM (top dose mostly 58.2 µM), for the others: top-dose activity change, negative = inhibition, hits mostly inhibitors;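 also: potency is read from the fitted curve at half-maximal effect; 0% = vehicle wells and -100% = peptide control; nearly all actives have a fitted effect of over 45% in size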
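AMA1 (3D7) with his tag at 25 nM final met compounds first, then biotinylated RON2 peptide at 25 nM; detection used donor plus acceptor beads, 10 µg/mL apiece, read by AlphaScreen after 30 min at room temperature.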
HCV inhibitor: blocks hepatitis C virus; Huh7.5.1 HCVcc-Cre infection, luciferase reporter, 44 h; Potency, µM (highest dose often 41.8 µM), without a hit: at the highest dose activity change, negative = inhibition, usual class: inhibitors; 340,000 tested, 3.4% active; AID 651820; also: potency is read from the fitted curve at half-maximal effect; % is scaled to controls: 0 for no effect and ±100 for the full control effect
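A cell-based infection assay in which seeded cells (1,000 per well) receive test compound after 4 h, are inoculated with HCVcc-Cre at approximately 0.5 moi, and are incubated 44 h before luminescence detection.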
Pf growth 48h: inhibits P. falciparum growth in the first generation, 48 h | P. falciparum luciferase growth in erythrocytes, 48 h | Potency, µM (highest dose often 28.7 µM), for inactives: at the top dose activity change, negative = inhibition, hits mostly inhibitors | 310,000 tested, 5.9% active | AID 504832; also: potency is read from the fitted curve at half-maximal effect; % is scaled to controls: 0 for no effect and ±100 for the full control effect
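Firefly luciferase activity from engineered P. falciparum reports growth; inhibitors lower the luminescent signal. Cultures contained 2% hematocrit erythrocytes at 0.1% final parasitemia.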
Pf growth 96h: P. falciparum growth inhibition at 96 hour, primary screen for plastid delayed-death inhibitors. P. falciparum luciferase reporter growth, 96 h. Potency, µM (top dose mostly 28.7 µM), inactives show top-dose activity change, negative = inhibition, actives largely listed as inhibitors. 320,000 tested, 6.9% active; also: potency is read from the fitted curve at half-maximal effect; % is scaled to controls: 0 for no effect and ±100 for the full control effect
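Luminescence readout: decreased luciferase signal marks inhibited growth of reporter-expressing P. falciparum in infected red cells (2% hematocrit, 0.05% parasitemia final), exposed to compound two generations (96 h, 37 C, 5% CO2).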
Shiga inhibitor: blocks Shiga toxin action in Vero cells; 290,000 tested, 9.2% active; Vero cells, Shiga toxin protein synthesis inhibition reporter; inhibition, % at 38.7 µM; in the data active = inhibition mostly above about 28%, no sharp cut-off; inactive = mostly below about 43%; also: 0% is about no effect
CHX counter: affects cycloheximide protein synthesis inhibition readout, counter-screen | AID 2314 | cell reporter, cycloheximide protein synthesis inhibition counterscreen | 300,000 tested, 12% active | max response, %; in the data active = max response mostly above about 13%, no sharp cut-off; inactive = mostly below about 14%; also: read at 38.3 µM for the half of the compounds with a filed dose; 0% is about no effect
Active calls of the source: *; u = inconclusive; x = no result shown; [ ] = remark or other dose. Rows were chosen to be rich in hits. Some 21% of all compounds tested hit in one or more screens of this group. Unless noted, calls follow the shape of the dose curve; as a rule, active = well fitted curve in the direction sought with a large enough effect; inconclusive = small, poorly fitted or top-dose-only effect, or another doubt; inactive = no such curve, though single readings can be large; an effect the other way counts as inactive or inconclusive.

SMILES	AMA1-RON2 inh	HCV inhibitor	Pf growth 48h	Pf growth 96h	Shiga inhibitor	CHX counter
Cc1cccc2sc(NC(=O)C3CCN(C(=O)c4ccco4)CC3)nc12	13%	11µM*	-20%	15µM*	40	38*
Cc1cc(-c2ccc(C)c(S(=O)(=O)NCC3CCN(Cc4cccc(F)c4)CC3)c2)on1	-4%	u	9.3µM*	u	8	-1
COc1ccc(/C=N\N2CCN(Cc3ccccc3Cl)CC2)cc1	15%	7%	-2%	275%	-5	-3
Cc1ccc(-n2nc3c(N4CCC(C(=O)N5CCC(C(N)=O)CC5)CC4)nnc(C)c3c2C)cc1	-5%	-8%	u	2%	-3	4
COc1cc(OC)cc(C(=O)NNC(=O)CCNS(=O)(=O)c2ccc(Br)cc2)c1	97%	11%	x	x	x	x
COc1ccc2c(c1OC)C(=O)OC2C1c2c(cc3c(c2OC)OCO3)CCN1C (configuration not stated)	0%	-22%[8.37 µM]	u	13µM*	-18	-3
CCC(C)c1ccc(N(C(=O)c2ccco2)C(C(=O)NC2CCCC2)c2cccnc2)cc1 (configuration not stated)	5%	u	1.9µM*	28%	94*	39*
Cc1ccc2c(c1)nnn2C1CCN(CC(=O)NCCc2ccccc2)CC1	-3%	-17%	u	0%[5.75 µM]	-15	-3
Cc1ccc(NC(=O)CC2SCCNC2=O)cc1Cl (configuration not stated)	-13%	8%	73%	-12%	48*	23*
Cc1ccc(S(=O)(=O)C(NC(=O)c2ccccc2)=C(Cl)Cl)cc1	6%	u	x	x	x	x
Cc1cc(C=C2C(=O)c3ccccc3C2=O)c(C)n1-c1ccc(C(=O)O)cc1	-4%	8%	31%	88%	10	8
COc1ccc2[nH]cc(CCNC(=O)Cn3cc(C)c(=O)[nH]c3=O)c2c1	-6%	22%	x	x	x	x
CCOc1ccc(C(C)=O)cc1CN1C(=O)C(=O)N(CC)C1=O	-9%	-20%	u	u	-11	-1
COc1ccc2nc(N3CCN(C(=O)C4COc5ccccc5O4)CC3)sc2c1 (configuration not stated)	u	u	5%	36%	x	x
Cc1ccccc1S(=O)Cc1ccc(C(=O)N2CCN(C(=O)c3ccco3)CC2)o1 (configuration not stated)	1%	16%	7%	u	-5	-10
COc1cccc(CNc2ncnc3cc(OC)c(OC)cc23)c1	0%	-15%	u	u	2	-2
CCn1c(COc2ccccc2)nnc1SCC(=O)NC1CCCCC1	-1%	-7%	2.9µM*	-16%	23	5
O=C(Nc1ccncc1)Nc1cccc(C(F)(F)F)c1	5%	-25%	u	u	18	7
c1ccc(OCc2nn3c(-c4ccccn4)nnc3s2)cc1	-5%	u	38%	u	68*	33*
Cc1cccc(CN2CCC(Oc3ccc(C(=O)N4CCCC4)cc3)CC2)n1	28%	31%	u	2.3µM*	-5	-1
CCN1C(=O)C(O)(CC(=O)/C=C/C=C/c2ccccc2)c2ccccc21 (configuration not stated)	-9%	-14%	u	u	-8	2
Cc1cccc(OCC(=O)Nc2cc(Cl)ccc2-n2cncn2)c1C	-7%	u	u	u	x	x
Cc1ccn(CCC(=O)N2CCCC(CCC(=O)N3CCN(c4ccccn4)CC3)C2)n1 (configuration not stated)	0%	3%	10%	-7%	-3	3
Cc1c(CCO)c(=O)[nH]n1C(=O)c1ccc(F)cc1	-1%	11%	-7%	1%	65*	24*
CCCCNC(=O)CCNS(=O)(=O)c1ccc(Br)cc1	0%	4%	21%	15%	-7	4
SMILES	AMA1-RON2 inh	HCV inhibitor	Pf growth 48h	Pf growth 96h	Shiga inhibitor	CHX counter
CC(C)CCOc1ccc(C2=NNC(=O)CC2)cc1	18%	18%	63%	92%	43*	26*
CNc1cncc(-c2ccc(F)cc2F)n1	0%	x	x	x	x	x
COC(=O)c1sc2nc(SCc3cccc(Cl)c3)n(N)c(=O)c2c1C	18%	u	0%	9.3µM*	-4	-1
CCOc1ccc(CCNC(=O)CS(=O)(=O)Cc2nc(-c3ccccc3F)oc2C)cc1	2%	10µM*	-19%	u	10	3
C/C(=N\NC(=O)c1cccs1)c1ccc(C(=O)O)s1	1%	2%	97%	39%	83*	64*
COC(=O)Cc1csc(NC(=O)c2ccc3ncsc3c2)n1	-6%	-2%	280%	101%	x	x
COc1ccc(NC(=O)c2cc(-c3cccs3)on2)cc1	9%	-10%	109%	-78%	73*	29*
COc1cccc(C(C)(O)c2nc(-c3cnn(C)c3)cs2)c1 (configuration not stated)	3%	x	x	x	x	x
O=C(NCc1cccc(OC(F)(F)F)c1)C1CCC(=O)N(Cc2cccc(F)c2)C1 (configuration not stated)	-7%	-8%	-12%	u	-2	-2
CC(=O)Nc1ccc(N(C(=O)c2ccco2)C(C(=O)NC2CCCCC2)c2ccccc2)cc1 (configuration not stated)	5%	2%	u	3%	35*	12*
O=C(COC(=O)c1ccncc1)Nc1ccccc1	-6%	31%	0%	67%	59	21*
CCCNC(=O)C1(C)CCN(C(=O)c2oc3ccccc3c2C)C1 (configuration not stated)	5%	x	x	x	x	x
COCC(C)NC(=O)c1cc2cccc([N+](=O)[O-])c2[nH]1 (configuration not stated)	-2%	-25%	5.2µM*	u	17	22
COc1ccc(C(=O)N2CCOCC2)cc1S(=O)(=O)N1CCCc2ccccc21	2%	u	-15%	19%	-1	2
Cc1cccnc1Nc1nc(-c2ccc(O)cc2O)cs1	46%	-14%	137%	14%	112*	39*
C/C(=N\NC(=O)c1c[nH]c2ccccc12)c1ccc(C)s1	27%	-3%	u	-16%	38	25*
CCOC(=O)c1ccc2ncc(C(=O)OCC)c(NCc3ccco3)c2c1	4%	-13%	x	1.7µM*	13	27*
C=CCOC(=O)C1=C[C@H](c2cn(C(C)=O)c3ccccc23)[C@@H](CCCO)[C@H](OCC)O1	-4%	3%	u	12µM*	-2	-2
COc1cc(Cn2c3ccc(NC(=O)CCc4ccc(O)cc4)cc3c(=O)n2C)ccc1F	15%	x	x	x	x	x
Cc1ccc(C)c(NC(=S)N/N=C2/CCCCc3ccccc32)c1	28%[2.32 µM]	u	8.3µM*	4.1µM*	11	7
CCN1C(=O)[C@H]2[C@@H](c3ccc(-c4ccc(Cl)c(Cl)c4)cc3)N[C@@](CC(C)C)(C(=O)OC)[C@H]2C1=O	-1%	39%	12µM*	4.7µM*	x	x
COCC(C)N=C1NN=C(c2c[nH]c3ccccc23)CS1 (configuration not stated)	67%	-7%	139%	0%	53*	64*
